Drawing on PubChem BioAssay AID1347413 (National Center for Advancing Translational Sciences (NCATS), 2020), this text covers Potency for 4 molecules.

The source made the active and inactive calls. Entries that show only a call come without a potency. Calls come from the whole dose curve; as a rule, active = well fitted curve in the direction sought with a large enough effect; inactive = no such curve, though single readings can be large or run the other way.

A short description of this experiment: qHTS to identify inhibitors of the type 1 interferon - major histocompatibility complex class I in skeletal muscle: tertiary screen by RT-qPCR, retest select compounds. The settings on record: C25cl48 myoblasts, IFN-beta, HLA-B RT-qPCR, 24 h; series mostly up to 49.8 µM. The source says:
Assay Submitter (PI): Travis B. Kinder Ph.D. & James Inglese Ph.D. Assay Development and Screening Technology Laboratory (ADST) National Center for Advancing Translational Sciences (NCATS), Rockville, MD National Institute of Health (NIH), Bethesda, Maryland Idiopathic inflammatory myopathies, collectively referred to as myositis, are a group of rare autoimmune diseases characterized by skeletal muscle inflammation, weakness, and usually accompanied by systemic pathologies of the skin, lungs, or vasculature. Current immunosuppressive therapies and glucocorticoids are often not curative and are accompanied by harsh side effects, especially in children with juvenile myositis. We initiated a drug repurposing and development program to identify more targeted, less toxic therapeutics to treat myositis. Although its cause is not known, muscle from a subset of patients have an abundance of the inflammatory type 1 interferon (IFN) and a down-stream product major histocompatibility complex class I (MHC class I), which are both thought to contribute to damage and weakness. We conducted quantitative high throughput screening (qHTS) on 6,576 compounds (4,679 unique) through a series of cell-based assays to identify those that inhibit the IFN-stimulated expression of MHC class I in muscle precursor cells (myoblasts). The compound identification and evaluation strategy utilized a primary screen with reporter-tagged MHC class I in genome-engineered myoblasts, ATP content counter screen for viability, HLA-ABC immunofluorescence secondary screen, and HLA-B RT-qPCR tertiary screen. To determine if active compounds identified by qHTS in HLA-B HiBit reporter cells, and confirmed by HLA-ABC immunofluorescence, can inhibit the transcription of HLA-B mRNA, compounds were assayed by RT-qPCR. […] Briefly, five compounds identified from primary, counter, and secondary screening as inhibitory with minimal cytotoxicity were dispensed into 384-well plates using acoustic dispensing in a 6-point, 1:7 titration with a high final concentration of 10 uM. Normal immortalized human myoblasts C25cl48 were added to the plate with 4.0 ng/ml human IFN-beta for 24 hours, and cells were harvested and assayed by the Cells-to-Ct kit with TaqMan assays (Thermo Fisher).
PROTOCOL TABLE (as described by Inglese et al., 2007) SEQUENCE No. (e.g., 1, 2, 3, etc.); PARAMETER (e.g., Cells, Incubation, Reagent, etc.); VALUE; DESCRIPTION 0; Compounds; 150 nl; Follow-up compounds dispensed at 150 nl/well with Labcyte Echo 655 acoustic dispenser into one Corning white/clear bottom, high base TC 384-well plates (3765) 1a; Cells; 30 uL; Using a p200 manual pipette, seed 780 cells/well into 1 plate in 30 ul/well of iHSKM growth medium without dexamethasone into columns wells A1-A6. […]
Take `CS[C@H]1SC[C@@H]2C(=O)N(C)[C@H](C(C)C)C(=O)OC[C@H](NC(=O)c3cnc4ccccc4n3)C(=O)N[C@H](C)C(=O)N(C)[C@H]1C(=O)N(C)[C@H](C(C)C)C(=O)OC[C@H](NC(=O)c1cnc3ccccc3n1)C(=O)N[C@H](C)C(=O)N2C`: the Potency was 2.9 nM (active). With `C[C@]12C=CC(=O)C=C1CC[C@@H]1[C@@H]2[C@@H](O)C[C@@]2(C)[C@H]1CC[C@]2(O)C(=O)CO`, the Potency result was “inactive”. For the molecule `CC(=O)OCC(=O)[C@@]12OC(C)(C)O[C@@H]1C[C@H]1[C@@H]3C[C@H](F)C4=CC(=O)C=C[C@]4(C)[C@@]3(F)[C@@H](O)C[C@@]12C`, the Potency result was “inactive”.

For `Cc1ncsc1-c1ccc([C@H](C)NC(=O)[C@@H]2C[C@@H](O)CN2C(=O)[C@@H](NC(=O)COCCCOCCNC(=O)C[C@@H]2N=C(c3ccc(Cl)cc3)c3c(sc(C)c3C)-n3c(C)nnc32)C(C)(C)C)cc1`, the Potency is 164 nM (active).
